Anthrax LF prot = blocks Bacillus anthracis lethal factor protease; multiplex microsphere protease cleavage assay, LF; inhibition, % at 10 µM; actives 0.12% (n = 360,000); AID 588501; also: plate controls were buffer without enzyme for full effect and enzyme alone for no effect
Target sequence (P15917 whole entry, looked up): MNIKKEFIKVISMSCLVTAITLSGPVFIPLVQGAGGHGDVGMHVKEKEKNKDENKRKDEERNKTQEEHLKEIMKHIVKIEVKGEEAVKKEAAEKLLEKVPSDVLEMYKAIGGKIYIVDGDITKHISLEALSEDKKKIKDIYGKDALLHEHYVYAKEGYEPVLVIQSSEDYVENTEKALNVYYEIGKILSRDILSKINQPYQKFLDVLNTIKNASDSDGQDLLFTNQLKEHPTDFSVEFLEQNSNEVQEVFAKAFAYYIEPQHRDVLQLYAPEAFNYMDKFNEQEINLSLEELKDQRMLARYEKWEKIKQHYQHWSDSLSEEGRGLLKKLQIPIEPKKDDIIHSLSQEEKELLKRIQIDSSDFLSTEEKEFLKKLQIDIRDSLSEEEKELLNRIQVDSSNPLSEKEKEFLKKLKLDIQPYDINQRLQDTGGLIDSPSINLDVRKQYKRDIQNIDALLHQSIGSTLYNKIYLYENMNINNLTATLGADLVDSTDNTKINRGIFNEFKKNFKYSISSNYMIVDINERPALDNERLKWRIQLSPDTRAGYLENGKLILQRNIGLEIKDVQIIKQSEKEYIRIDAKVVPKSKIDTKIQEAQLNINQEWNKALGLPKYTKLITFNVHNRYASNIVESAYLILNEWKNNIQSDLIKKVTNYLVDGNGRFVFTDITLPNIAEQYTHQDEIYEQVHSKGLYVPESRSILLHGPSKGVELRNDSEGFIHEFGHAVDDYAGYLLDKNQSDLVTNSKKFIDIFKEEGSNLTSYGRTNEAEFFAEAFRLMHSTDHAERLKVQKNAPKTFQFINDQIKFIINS
GDH-TPI inh = inhibits GDH-TPI coupling enzymes, artifact for Mtb FBA screen | GDH-TPI coupled enzyme counterscreen, NADH absorbance | inhibition, % at 4.8 µM | actives 1.2% (n = 360,000) | AID 588335; in the data active = inhibition above about 30%;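 also: 0% = DMSO wells and 100% = wells lacking the enzyme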
Bead autofluor = flagged as autofluorescent in microsphere protease counterscreen. fluorescence intensity (concentration not given with the values). compound autofluorescence counterscreen, microsphere flow cytometry; active compounds read high. actives 3.1% (n = 360,000). AID 624483; in the data active = fluorescence intensity above about 16000; inconclusive = no clear call, values can overlap the other calls
BoNT-A LC inh2 = inhibitors of Botulinum neurotoxin A light chain protease | multiplex microsphere protease substrate cleavage, flow cytometry | inhibition, % at 10 µM | actives 0.17% (n = 360,000); also: plate controls were buffer without enzyme for full effect and enzyme alone for no effect
BoNT F protease = inhibitors of Botulinum neurotoxin F light chain protease. Multiplex microsphere protease cleavage assay, flow cytometry. inhibition, % at 10 µM. actives 0.22% (n = 360,000); in the data active = inhibition above about 35%, passing the limit was not always enough; inconclusive = no clear call, values can overlap the other calls; also: plate controls were buffer without enzyme for full effect and enzyme alone for no effect
FBA Mtb inh = inhibitors of M. tuberculosis fructose-bisphosphate aldolase; P9WQA3; purified M. tuberculosis FBA, fluorescence read-out; actives 2.3% (n = 360,000); inhibition, % at 1 µM; in the data active = inhibition above about 27%;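 also: 0% = vehicle and 100% = reference inhibitor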
The depositor's hits bear a star; i = inactive; ? = inconclusive; / = not tested or not shown; + = active, no number. Rows were chosen to be rich in hits. Some 6.6% of all compounds tested hit in one or more screens of this group. Rule as the data show it, unless noted: active = inhibition above about 30%; inconclusive = no clear call, values can overlap the other calls; inactive = below that.

SMILES	Anthrax LF prot	GDH-TPI inh	Bead autofluor	BoNT-A LC inh2	BoNT F protease	FBA Mtb inh
COC(=O)c1c(NC(=O)Cc2ccccc2)sc(C)c1C	-1	9	2470	0	-1	-2
CCCOc1cccc(C2/C(=C(\O)c3ccc4c(c3)OCCO4)C(=O)C(=O)N2CCCn2ccnc2)c1 (stereo unspecified)	-3	6	5630	0	-6	1
CC(=O)OCC1OC(n2ccc3ccccc32)C(OC(C)=O)C(OC(C)=O)C1OC(C)=O (stereo unspecified)	2	3	4628	0	-3	-2
COc1cc(/C=N/NC(=O)c2nnn(-c3nonc3N)c2C(C)C)ccc1O	0	32*	6280	-2	-2	-3
O=C(/C=C/c1ccccc1O)c1ccco1	4	33*	4258	-8	-22	-4
CCOC(=O)c1ccc(NC(=O)Nc2cccc(C)n2)cc1	-1	4	2460	0	1	5
O=C(CCn1c(=O)[nH]c2ccsc2c1=O)N1CC(=O)N(CCc2ccccc2)C(=O)C1	0	4	23732*	?	-6	-2
CCOC(=O)c1ccc(NC2c3ncccc3C(=O)N2Cc2ccc(F)cc2)cc1 (stereo unspecified)	-3	1	24047*	-1	-2	1
COc1ccc(-c2csc(C(NC(C)=O)c3cccc(F)c3)n2)cc1 (stereo unspecified)	-6	11	2889	0	-2	2
COc1ccc(/C=N/NC(=O)c2cccnc2)c2ccccc12	11	36*	3930	-3	0	3
COc1ccc(/C=N/NC(=O)c2nnn(-c3nonc3N)c2-c2cccs2)cc1OC	1	69*	5913	-2	-4	7
CCc1nc2ccc(C(=O)N(C)Cc3ccccc3)cn2c1N(CC)CCN(C)C	-6	4	3492	0	1	-2
Cc1ccc(-n2c(C)cc(/C=N/NC(=O)c3ccncc3)c2C)c(C)c1	-4	12	22871*	0	-1	5
CCN1CCCCC(=N/O)/C(=N/O)CCCC1	5	-8	3542	-1	38*	1
CCOc1ccc2nc(Nc3nc(CSc4nnnn4-c4ccccc4)cc(=O)[nH]3)nc(C)c2c1	3	-13	20506*	?	1	3
CCc1nc2oc(C(=O)c3ccccc3)c(N)c2c2c1COC(C)(C)C2	-4	-1	3362	1	-1	3
CCOC(=O)c1nn(-c2ccccc2)c(=O)c(C#N)c1C	-2	31	3526	1	2	2
COc1cccc(C(=O)CN(C(=O)c2ccc(Cl)c(Cl)c2)N2C(=O)c3ccccc3C2=O)c1	1	-1	16849*	?	-7	-1
COc1cc(OC)c(C2=NOC(C(=O)NCCc3ccccc3)C2)cc1Cl (stereo unspecified)	-2	1	23621*	-2	-1	-5
O=C(c1ccccc1)c1ccc(OCC(O)CN2CCCCC2)cc1 (stereo unspecified)	-3	-2	4223	-1	6	3
O=C(CSc1ccsc1[N+](=O)[O-])NCCc1ccccc1	-2	4	3897	0	1	+
Cc1cc(=O)oc2cc(OC(=O)c3ccco3)ccc12	-2	-3	4108	0	2	194*
CCOCc1nc2nc(Cl)c(Cl)nc2[nH]1	-3	20	3455	-1	0	4
O=C(/C=C/c1cccs1)Nc1cccc(NC(=O)/C=C/c2cccs2)n1	-3	57*	2121	0	-9	0
O=C(NCc1cccs1)c1ccc([N+](=O)[O-])cc1Cl	-1	0	2159	0	-4	2
SMILES	Anthrax LF prot	GDH-TPI inh	Bead autofluor	BoNT-A LC inh2	BoNT F protease	FBA Mtb inh
CCN1CCN(S(=O)(=O)c2ccc(Cl)c(C(=O)N(C)Cc3ccc(Cl)cc3Cl)c2)CC1	-2	-7	4613	-1	-12	4
COc1ccc(OC)c(CNC(=O)CCC(=O)N2Cc3cccc(OC)c3Oc3ncccc32)c1	-2	9	4348	0	-1	-1
Cc1cccc(C)c1NC(=O)CSc1nnc(CCCCCNC(=O)OC(C)(C)C)o1	-10	16	16539*	-2	-6	-2
FC(F)(F)c1cccc(CN2CCCCCC2)c1	0	4	24319*	-2	-4	0
CC1Cc2ccccc2N1C(=O)COC(=O)c1cc(Br)ccc1O (stereo unspecified)	-3	9	?	-6	-14	2
COc1cc(C(=O)NCC2(N(C)C)CCCCC2)ccc1OCc1ccccc1	0	-1	6331	-1	10	2
CC(=O)Nc1cc(C(N)=O)c(Cl)cc1Cl	-240	-2	?	?	i	2
CCN(CC)S(=O)(=O)c1cc(C(=O)OCC(=O)NC(=O)c2cccn2C)ccc1C	-2	0	2550	0	-4	-2
CC(C)C1Oc2cc3oc(=O)ccc3cc2C1=O (stereo unspecified)	6	16	3245	0	-4	115*
O=c1oc2ccc(Cl)cc2cc1-c1ccccc1	-1	-3	2156	0	-2	1
CC/C(=N\N=C(/CC)c1ccccc1N)c1ccccc1N	0	4	5955	1	0	-1
CCn1nc(C(=O)OCC(=O)N(CCC#N)c2ccccc2)c2ccccc2c1=O	-4	-1	3742	0	1	-1
CS(=O)(=O)c1ccc2sc(NC(=O)c3cc4ccccc4o3)nc2c1	-6	72*	3835	-1	-3	5
O=C(O)c1cccc(-c2ccc(/C=N/NC(=O)c3cccnc3)o2)c1	-11	57*	7892	-1	-18	23
CCCCNC(=O)CCNS(=O)(=O)c1ccc(Br)cc1	-3	4	9229	0	-10	2
CSc1ccc(/C=N/Nc2nc(C)cc(C)n2)cc1	-2	33*	4405	0	2	-6
Cc1ccsc1C(=O)Nc1ccc2c(c1)OCCO2	-1	8	2172	0	-2	-2
COc1ccc(Oc2coc3cc(O)ccc3c2=O)cc1	-2	45*	3078	5	?	17
CC(=O)NCCNC(=O)[C@H](Cc1ccccc1)NC(=O)c1cccs1	-5	-11	20647*	?	-1	2
O=C(CSc1nc2ccc([N+](=O)[O-])cc2[nH]1)NCCc1ccccc1	-2	8	20820*	6	3	-2
COCCN1C(=O)C(=O)/C(=C(/O)c2ccc(S(=O)(=O)N3CCOCC3)cc2)C1c1ccc(O)cc1 (stereo unspecified)	5	33*	4904	-1	-4	-3
CCN1C(=O)C(CC(=O)NC2CCCCC2)N(CC)C1=O (stereo unspecified)	-3	0	3377	-1	0	1
Cn1c(=O)oc2cc(S(=O)(=O)NCCC(=O)NCCc3ccccc3)ccc21	-2	-6	20294*	-1	0	2
COCCCNC(=O)C1c2ccccc2Oc2ccccc21	9	-1	3595	0	42*	-1
CC(=O)c1cc2c(cc1NS(=O)(=O)c1ccccc1)OCO2	-7	1	20902*	-5	-8	2
O=C(c1ccccc1)c1ccccc1C(=O)c1ccccc1	4	4	3279	-8	-37	7
